Source: PubChem
ERAP1 inh – inhibitors of human ERAP1 aminopeptidase; Q9NZ08; recombinant ERAP1, Leu-AMC fluorescence, 60 min; inhibition, % at 10.7 µM; 0.15% of 340,000 active;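 active = mean replicate inhibition of at least 30%, or all replicates individually reaching that 30% level; inactive = mean below 30% and not every replicate reaching it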;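 note: 0% = neutral control wells and 100% = L-leucinethiol positive control wells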
CaV13 ICDI inh – Disruptors of the CACNA1D IQ motif to Ca2+-dependent inactivation inhibitor domain association, primary screening, Förster resonance energy transfer in intact living …. HEK cells, CFP/YFP FRET ICDI-IQ, plate reader, 10 min; percent FRET-ratio fall versus neutral wells. inhibition, % at 12.3 µM. 0.098% of 340,000 active;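 active = mean replicate inhibition of at least 30% and at least 1% of replicates passing that level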;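 note: 0% = median of the neutral control wells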
PDI turbidity – blocks human protein disulfide isomerase activity; inhibition, % at 10 µM; PDI insulin aggregation turbidity, A650, 90 min; AID 588391; P07237; 0.052% of 350,000 active;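 active = mean inhibition across replicates of 30% or more, whatever share of single replicates reach that level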
Target sequence (P07237 whole entry, looked up): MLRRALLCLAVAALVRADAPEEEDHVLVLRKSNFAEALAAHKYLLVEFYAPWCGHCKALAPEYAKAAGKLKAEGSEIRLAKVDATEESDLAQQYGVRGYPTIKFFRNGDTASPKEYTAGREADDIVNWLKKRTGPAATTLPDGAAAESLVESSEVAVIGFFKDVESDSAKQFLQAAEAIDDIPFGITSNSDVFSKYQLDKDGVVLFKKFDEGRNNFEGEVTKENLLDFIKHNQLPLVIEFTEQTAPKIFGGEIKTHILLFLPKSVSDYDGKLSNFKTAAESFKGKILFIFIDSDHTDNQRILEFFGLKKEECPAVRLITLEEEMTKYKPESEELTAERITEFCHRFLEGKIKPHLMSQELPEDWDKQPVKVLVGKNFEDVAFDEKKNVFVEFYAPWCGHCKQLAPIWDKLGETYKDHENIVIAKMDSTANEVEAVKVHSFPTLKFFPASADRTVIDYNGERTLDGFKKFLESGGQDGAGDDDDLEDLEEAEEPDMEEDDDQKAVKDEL
PglD inh – inhibitors of Campylobacter jejuni PglD acetyltransferase. purified PglD enzyme, DTNB colorimetric CoA detection. inhibition, % at 12.5 µM. 0.098% of 360,000 active. AID 602405; in the data active = inhibition above about 16%, passing the limit was not always enough
ERp5 inh – ERp5 (human) disulfide isomerase inhibition; ERp5 insulin aggregation, absorbance 650 nm, 90 min; inhibition, % at 9.99 µM; 0.05% of 350,000 active;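 active = mean replicate inhibition above about 25%, with every replicate also reaching it, limit read from the data, passing the limit was not always enough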
PGC1a acetyl inh – lowers PGC1a acetylation signal in U2OS cells; AlphaScreen anti-acetyl-lysine; with virally co-expressed GCN5 acetyltransferase; inhibition, % at 15.6 µM; 0.17% of 350,000 active;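 active = every replicate shows inhibition of at least 40%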;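 note: 0% = neutral control wells and 100% = positive control wells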
The depositor's hits bear a star; nt = no result given; + = active, no number; ! = repeats disagree. A selection: hits, their analogues and other compounds. The true share with any hit is near 0.46%.

SMILES	ERAP1 inh	CaV13 ICDI inh	PDI turbidity	PglD inh	ERp5 inh	PGC1a acetyl inh
O=C(C[C@@H]1CC[C@@H](NC(=O)Nc2ccc(C(F)(F)F)cc2)[C@H](CO)O1)NCCN1CCCC1	2	nt	nt	-2	1	11
CSC1=NS(=O)(=O)c2c(C)nn(C)c2S1	87*	-4	6	3	-5	3
CCOC(=O)c1c(NC(=O)COC(=O)CCNS(=O)(=O)c2ccccc2)sc(C(=O)NC)c1C	38*	-2	3	0	-24	0
COc1ccccc1N1CCN(c2ncc(C(=O)N3CCN(c4cccc(Cl)c4)CC3)c3ccccc23)CC1	2	-3	9	nt	5	1
O=S(=O)(N[C@@H]1CC[C@@H](CCn2cc(Cc3ccccc3)nn2)O[C@H]1CO)c1ccccc1F	3	nt	nt	-3	3	-2
Cc1ccc2c(c1)C1CN(C)CCC1N2C(=O)COc1ccc(N(C)S(=O)(=O)c2cccs2)cc1 (stereo not given)	nt	-3	-2	nt	6	8
O=c1c(O[C@@H]2O[C@H](CO)[C@@H](O)[C@H](O)[C@H]2O)c(-c2ccc(O)cc2)oc2cc(O)cc(O)c12	nt	nt	37*	-1	nt	9
CC(=O)Nc1nc2nc(-c3ccccc3)cc(-c3ccccc3)n2n1	nt	nt	0	-2	nt	3
COc1ccccc1NS(=O)(=O)c1ccc(C(=O)N2CCN(c3ccccn3)CC2)cc1	2	-2	-5	-4	27*	-6
COc1cc(Cl)c(S(=O)(=O)N2CCCC2)cc1Cl	0	-2	-11	nt	1	nt
COC(=O)c1cc(=O)n(Cc2ccc3c(c2)OCO3)c(=Nc2ccc(F)c(Cl)c2)s1	2	38*	nt	-1	2	nt
C[C@@H]1CN([C@H](C)CO)C(=O)Cc2cc(NC(=O)c3ccncc3)ccc2O[C@H]1CN(C)S(=O)(=O)c1cn(C)cn1	0	nt	nt	-3	77*	2
CCC(=O)Nc1ccc2c(c1)C(=O)N(C)[C@H]1CC[C@@H](CC(=O)NCC3CC3)O[C@@H]1CO2	-2	nt	nt	0	78*	1
O=C(C=Cc1ccccc1Cl)c1ccccc1	-1	-16	6	-3	-1	-3
COc1ccccc1CNC(=O)C[C@H]1C[C@H]2c3cc(NC(=O)CN(C)C)ccc3O[C@H]2[C@@H](CO)O1	-2	nt	nt	-2	0	1
CCN(CC)C(=O)CSc1nnc([C@H](Cc2c[nH]c3ccccc23)NC(=O)OC(C)(C)C)o1	nt	-4	56*	1	nt	-8
O=C(Nc1ccc2c(c1)OCO2)N[C@H]1C=C[C@@H](CC(=O)N2CCN(c3ccccc3)CC2)O[C@H]1CO	-3	nt	nt	3	1	2
O=C(Cc1ccc(NC(=O)C2CCCN(C(=O)C3CC3)C2)cc1)Nc1cccc(C(=O)N2CCCCC2)c1 (stereo not given)	3	-3	-3	0	32*	nt
O=C1NC[C@H](Cc2ccccc2)N(C[C@H]2CCCN2C[C@H](Cc2ccccc2)N2C[C@H](Cc3ccc(O)cc3)N(CCc3ccccc3)C(=O)C2=O)C1=O	1	-7	42*	-3	-4	6
Cc1oc2c(c(C)cc3oc(=O)c(CC(=O)N[C@@H](CC(C)C)C(=O)O)c(C)c32)c1C	15	-2	6	-2	0	6
CCOc1ccc(NC(=S)NN2C(C)CCCC2C)cc1 (stereo not given)	nt	-9	17	2	nt	2
CCCCCSc1nnc(C)c(=O)[nH]1	1	-8	2	nt	-2	91*
OCc1ccc(N=Nc2ccccc2)cc1	4	-4	7	0	3	0
CO[C@H]1CN(C)C(=O)c2ccc(NC(=O)c3ccc(F)cc3)cc2OC[C@@H](C)N(C(=O)CN(C)C)C[C@H]1C	nt	nt	nt	nt	nt	-10
C[C@H]1CCCCO[C@@H](CN(C)Cc2ccccc2)[C@@H](C)CN([C@@H](C)CO)C(=O)c2cc(NS(C)(=O)=O)ccc2O1	-1	nt	nt	-2	3	5
SMILES	ERAP1 inh	CaV13 ICDI inh	PDI turbidity	PglD inh	ERp5 inh	PGC1a acetyl inh
C[C@H]1CN([C@@H](C)CO)C(=O)Cc2cc(NC(=O)C3CCCCC3)ccc2O[C@@H]1CN(C)C(=O)Nc1ccccc1	-1	nt	nt	0	-2	nt
Cc1cccc(Oc2ccc(S(=O)(=O)N3CCCCC3)cc2N)c1	-2	-3	1	nt	-2	nt
COc1c(Cl)cc(-c2noc(C)c2C(=O)NCc2ccc3c(c2)OCO3)cc1Cl	nt	71*	-1	-1	-1	-1
CCC(=O)Nc1ccc2c(c1)C(=O)N(C)[C@@H]1CC[C@H](CC(=O)NCC3CCCCC3)O[C@H]1CO2	2	nt	nt	5	4	2
COc1ccccc1N1CCN(C(=O)C(=O)N/N=C/c2cccc(O)c2)CC1	nt	-5	36*	2	nt	7
COc1ccc(NC(=O)CSc2nnc(NC(=O)C3CC3)s2)cc1OC	0	-3	8	-2	26*	8
CCN1/C(=C/c2sc(-c3ccccc3C)c[n+]2C)Sc2ccccc21	5	+	-1	nt	-21	nt
C[C@@H]1CN([C@H](C)CO)C(=O)c2cccc(NS(=O)(=O)c3ccc(Cl)cc3)c2O[C@@H]1CN(C)Cc1ccc(C(F)(F)F)cc1	0	nt	nt	0	28*	5
CC=Cc1ccc2n(c1=O)C[C@@H]1[C@@H](CO)[C@H](C(=O)NCCOC)[C@H]2N1Cc1nccs1 (mixture of isomers)	8	nt	nt	19*	-7	nt
COc1ccc(S(=O)(=O)N2CCCC2)cc1Br	-1	-2	-1	-3	6	-2
C[C@@H]1CN([C@@H](C)CO)C(=O)c2cc(NS(=O)(=O)c3ccc(F)cc3)ccc2O[C@H]1CN(C)Cc1ccc(C(F)(F)F)cc1	nt	nt	nt	nt	nt	3
O=C(C[C@@H]1CC[C@@H]2[C@H](COC[C@@H](O)CN2C(=O)Nc2ccc(Cl)cc2)O1)NC1Cc2ccccc2C1	0	nt	nt	4	-4	-7
C[C@H](CO)N1C[C@H](C)[C@@H](CN(C)Cc2ccncc2)Oc2cc(C#CC(C)(C)O)ccc2S1(=O)=O	-4	nt	nt	1	0	-4
COc1ccc2c3c([nH]c2c1)[C@@H](CO)N(C(=O)C1CCCC1)CC31CCN(C(=O)NC(C)C)CC1	1	nt	nt	nt	27*	nt
CCC(=O)Nc1ccc2c(c1)C(=O)N(C)[C@H]1CC[C@H](CC(=O)NCCCN(C)C)O[C@@H]1CO2	1	nt	nt	-2	-5	1
COc1ccc(OC)c(C(=O)/C=C/c2ccccc2C(F)(F)F)c1	nt	-6	-1	9	nt	46*
COC(=O)c1c(NC(=O)COC(=O)CCNS(=O)(=O)c2ccccc2)sc(C)c1C	3	-6	6	4	-1	nt
CC(C)NC(=O)N(C)C[C@H]1Oc2ccc(NC(=O)Cn3cnnn3)cc2C(=O)N([C@@H](C)CO)C[C@H]1C	nt	nt	nt	nt	nt	-1
CCOC(=O)c1[nH]c2ccc(Br)cc2c1NC(=O)CCN1CCOCC1	34*	-4	12	1	4	-5
